USP30 inh: inhibitors of human USP30 deubiquitinase. Ubiquitin carboxyl-terminal hydrolase 30 (Homo sapiens), Q70CQ3. purified USP30, Ub-rhodamine cleavage fluorescence. inhibition, % at 25 µM. 47,000 compounds, 5.3% hits. AID 1645860, 2021
USP8 block: inhibitors of human USP8 deubiquitinase; 47,000 compounds, 4.2% hits; inhibition, % at 20 µM; AID 1645853, 2021; Ubiquitin carboxyl-terminal hydrolase 8 (Homo sapiens), P40818; purified USP8, Ub-rhodamine cleavage fluorescence, 30 min
USP28 block: inhibitors of human USP28 deubiquitinase | Ubiquitin carboxyl-terminal hydrolase 28 (Homo sapiens), Q96RU2 | purified USP28, Ub-rhodamine cleavage fluorescence, 30 min | inhibition, % at 25 µM | 47,000 compounds, 3% hits | AID 1645857, 2021
USP17 inh: inhibitors of human USP17 deubiquitinase. inhibition, % at 50 µM. Ubiquitin carboxyl-terminal hydrolase 17-like protein 5 (Homo sapiens), A8MUK1. AID 1645855, 2021. 47,000 compounds, 6.5% hits. purified USP17, Ub-rhodamine cleavage fluorescence, 3 h
A number is an active result; 0 = inactive; - = no result given. Most compounds without a hit are left out; they make up all but 13% or so of the library. Rule as the data show it: active = inhibition above about 30%; inactive = the rest.

SMILES | USP30 inh | USP8 block | USP28 block | USP17 inh
Cc1ccnc(-n2c(C)c(C)c3c(=N)n(Cc4ccco4)cnc32)c1 | 0 | 0 | 0 | 0
COc1cccc2cc(-c3nnc(SCC(=O)c4ccc(F)cc4)n3C)oc12 | 0 | 39 | 0 | -
O=C(NCc1nc(-c2ccc3c(c2)[nH]c(=O)n3C2CCCC2)no1)c1ccccc1 | 0 | 49 | 0 | 58
Cc1oc(C2CCN(C(=O)NC3CCCC3)CC2)nc1C(=O)N1CCCC1 | 0 | 0 | 0 | 0
Cc1nc2sc3c(c2c2nnc(SCc4ccccc4)n12)CC(C)(C)OC3 | 0 | 0 | 0 | 0
Cn1c(CNc2ccc(F)cc2)nnc1SCC(=O)Nc1cccc2ccccc12 | 0 | 0 | 0 | 0
O=C(c1ccc2ccccc2n1)N1CCC(c2nccnc2-c2ncc[nH]2)CC1 | 0 | 0 | 0 | 0
COc1ccc(-c2cn3cccnc3n2)cc1NS(=O)(=O)c1ccc(F)cc1 | 0 | 0 | 0 | 0
O=C(NC1CCN(c2nc(-c3cccnc3)nc3ccccc23)CC1)c1cccnc1 | 0 | 0 | 52 | 0
CC(=O)Nc1ccc(SCc2nc3ccccc3nc2C)cc1 | 0 | 38.6 | 0 | 0
COc1ccc(Cl)cc1NC(=O)c1cc(-c2ccccn2)n[nH]1 | 0 | 84 | 0 | 61
O=C(CCc1ccc(S(=O)(=O)N2CCOCC2)cc1)Nc1ccc2c(c1)OCO2 | 0 | 0 | 0 | 0
COC(=O)c1ccccc1SCc1nc(OC)cc(OC)n1 | 0 | 0 | 0 | 0
O=c1sc2ccccc2c(=O)n1Cc1cccc(C(F)(F)F)c1 | 0 | 0 | 82.5 | 0
Cc1ccc(N2CCCn3c2nc2c3c(=O)n(CCc3ccccc3)c(=O)n2C)cc1 | 31 | 0 | 0 | 0
Cc1nc(-c2ccccc2)sc1C(=O)Nc1ccc2c(c1)OCCO2 | 0 | 0 | 50 | 0
COc1ccc(CNC(=O)N2CC(c3nc(C)no3)C3(CCOCC3)C2)cc1 (stereo unspecified) | 0 | 0 | 0 | 0
Cc1cccc2nc(CSc3nc4ccc([N+](=O)[O-])cc4[nH]3)cn12 | 0 | 62 | 0 | 0
O=C(c1ccccc1)N1CCCC1c1cccc(Cc2ccccc2)n1 (stereo unspecified) | 0 | 0 | 0 | 0
COc1cccc(C(=O)NCC(=O)Nc2nc3ccccc3[nH]2)c1 | 0 | 0 | 0 | 59
Cc1cc(-c2noc(-c3cccnc3)n2)c2ccccc2n1 | 0 | 0 | 0 | 39.7
Cc1ccc(-c2nccn3cc(C(=O)N4CCCN(C)CC4)nc23)cc1 | 0 | 0 | 0 | 0
CCc1c(C)nc2c(-c3ccccc3)c(Cc3ccccc3)[nH]n2c1=O | 0 | 62 | 0 | 0
Cc1cc(C)nc(-n2nc(C)c3cc4c(nc32)CC(C)(C)CC4=O)n1 | 0 | 0 | 0 | 0
Cn1ccc2cc(CCC(=O)NCc3ccccc3)ccc21 | 0 | 0 | 0 | 0
SMILES | USP30 inh | USP8 block | USP28 block | USP17 inh
CCCCCCCC1OC(=O)Cc2cc(O)c(O)c(O)c21 (stereo unspecified) | 63 | 77 | 94 | 96
CC(=O)c1cccc(NC(=O)c2ccc(N3CCCCC3)nn2)c1 | 57 | 0 | 0 | 49
CCOCC(=O)Nc1ccc(-c2nc3cccnc3s2)cc1 | 0 | 0 | 0 | 0
CC(C)(C)c1nn(-c2ccccc2)c2[nH]c(=O)c(CNCc3cccnc3)cc12 | 0 | 0 | 0 | 0
Cc1nn(-c2nc3ccccc3n2C)c2c1C(c1ccc(C(=O)O)cc1)CC(=O)N2 (stereo unspecified) | 0 | 0 | 0 | 0
COc1ccccc1NC(=O)CN1CCc2ccccc2C1 | 0 | 0 | 0 | 0
Cc1cccc(NC(=O)CSc2ncnc3c2sc2nc(CC(C)C)c4c(c23)CCC4)c1 | 34.1 | 0 | 0 | 73.9
C[C@@H](NC(=O)Cc1ccc(F)cc1)c1nc2cc(-c3ccccc3F)ncn2n1 | 0 | 0 | 0 | 0
Cc1ccc(S(=O)(=O)NCC(=O)OC(C(=O)Nc2cc(C)ccc2C)c2ccccc2)cc1 (stereo unspecified) | 47 | 0 | 0 | 51
Cc1nc(SCC(=O)Nc2ccc(C)c(C)c2)c2oc3ccccc3c2n1 | 0 | 0 | 0 | 36
Cc1nn(-c2ccc(F)cc2)c(C)c1S(=O)(=O)N1CCN(c2ccccn2)CC1 | 38 | 0 | 0 | 0
COc1ccc(NC(=O)CSc2nnc(-c3ccco3)n2C)cc1OC | 0 | 0 | 0 | 0
CCc1ccccc1NC(=O)c1c(O)c2cnn(C)c2[nH]c1=O | 0 | 84 | 0 | 0
Cc1ccc(NC2c3ccccc3C(=O)N2c2ccccn2)cc1 (stereo unspecified) | 0 | 0 | 0 | 0
CN1CCN(C(=O)c2oc3ccccc3c2NC(=O)c2ccc(F)cc2)CC1 | 0 | 41.0 | 0 | 0
O=C(CCCCn1c(=O)c2ccccc2n(Cc2ccccc2F)c1=O)NCCc1ccccc1 | 0 | 0 | 0 | 56
COc1ccc(CCNCc2cc3c(C)nn(-c4ccccc4)c3[nH]c2=O)cc1OC | 0 | 0 | 0 | 0
CCOC(=O)C(Cc1ccccc1)NC(=O)Cn1nnc(-c2ccccc2)n1 (stereo unspecified) | 35 | 0 | 0 | 0
CC(C(=O)Nc1ccc(F)cc1)n1cnc2nc(N3CCCCC3)ncc2c1=O (stereo unspecified) | 0 | 32.3 | 0 | 0
O=C(Cc1ccc(F)cc1)Nc1nnc2n1CCCS2 | 0 | 0 | 0 | 0
COc1ccc(CNC(=O)c2ccc(-c3ccc(N4CCCC4)nn3)cc2)c(OC)c1 | 0 | 0 | 0 | 0
COc1ccc(NC(=O)c2ccc(-n3nnnc3SC)cc2)cc1Cl | 0 | 0 | 0 | 0
COc1cc(OC)c(NC(=O)c2cc(-c3ccccn3)n[nH]2)cc1Cl | 0 | 89 | 0 | 0
O=C(Nc1ccc(Cl)cc1)c1cc(-c2ccccn2)n[nH]1 | 0 | 0 | 0 | 0
COc1ccc(NC(=O)Nc2ccc(F)c(-c3nnc(-c4ccccc4)o3)c2)c(OC)c1 | 39.6 | 0 | 0 | 0
SMILES | USP30 inh | USP8 block | USP28 block | USP17 inh
COc1ccc(Cl)cc1NC(=O)Cn1c(=O)n(CCC(=O)N2CCc3ccccc3C2)c(=O)c2ccccc21 | 36 | 34 | 0 | 0
N#Cc1ccccc1NC(=O)c1cc2c(s1)-c1ccccc1S(=O)(=O)C2 | 83 | 0 | 88 | 72
N#Cc1ccc(C(=O)NC(c2ccccc2)c2nnc(N3CCOCC3)o2)cc1 (stereo unspecified) | 0 | 0 | 0 | 0
Brc1ccc2oc3c(N4CCCC4)ncnc3c2c1 | 0 | 0 | 0 | 0
O=C(CN1C(=O)COc2ccc(Cl)cc21)Nc1cccc2ncccc12 | 0 | 73 | 0 | 60
COc1cccc(NC(=O)CCC(=O)N2CCSc3ccccc32)c1 | 0 | 0 | 35 | 0
CCCn1c(-c2ccccc2)nc2nc3ccccc3nc21 | 0 | 0 | 0 | 0
COc1ccccc1Nc1ncc(C(=O)N(C)Cc2ccccc2)c2ccccc12 | 0 | 68.8 | 0 | 0

From PubChem BioAssay
